# Test results from PMC11006913.
# Where a chain is given by its changes, count along the chain named.
# Columns and labels:
# Test in all cases: PBM; 200 nM protein, PBS
# Conditions in all cases: dsDNA, one strand shown
# [1] = target: CRX (Homo sapiens, UniProt O43186 26-111)
# [2] = target: HOXA4 (Homo sapiens, UniProt Q00056 201-287, W262R)
# [3] = target: PRRX1 (Homo sapiens, UniProt P54821 80-166, F113S)
# [4] = target: HOXA4 (Homo sapiens, UniProt Q00056 201-287, R217L)
# [5] = target: CRX (Homo sapiens, UniProt O43186 26-111, E42D)
# [6] = target: HOXA4 (Homo sapiens, UniProt Q00056 201-287)
# [7] = target: HOXA4 (Homo sapiens, UniProt Q00056 201-287, W262F)
# [8] = target: PRRX1 (Homo sapiens, UniProt P54821 80-166)
# [9] = target: PITX2 (Homo sapiens, UniProt Q99697 72-157)
# [10] = target: CRX (Homo sapiens, UniProt O43186 26-111, R41L)
# [11] = target: T1, SIX6 (Homo sapiens, UniProt O95475 114-200, L167I)
# T1 sequence: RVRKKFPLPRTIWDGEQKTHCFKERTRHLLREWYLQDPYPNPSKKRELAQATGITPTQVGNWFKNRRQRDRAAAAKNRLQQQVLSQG
# [12] = target: T2, SIX6 (Homo sapiens, UniProt O95475 114-200, L143V)
# T2 sequence: T1 sequence with L30V, I54L
# [13] = target: T3, SIX6 (Homo sapiens, UniProt O95475 114-200, H141N)
# T3 sequence: T1 sequence with H28N, I54L
# [14] = target: T4, SIX6 (Homo sapiens, UniProt O95475 114-200, T165P)
# T4 sequence: T1 sequence with T52P, I54L
# [15] = target: T5, SIX6 (Homo sapiens, UniProt O95475 114-200, L167M)
# T5 sequence: T1 sequence with I54M
# [16] = target: T6, SIX6 (Homo sapiens, UniProt O95475 114-200, L143M)
# T6 sequence: T1 sequence with L30M, I54L
# [17] = target: T7, SIX6 (Homo sapiens, UniProt O95475 114-200, L143I)
# T7 sequence: T1 sequence with L30I, I54L
# [18] = target: T8, SIX6 (Homo sapiens, UniProt O95475 114-200, T165G)
# T8 sequence: T1 sequence with T52G, I54L
# [19] = target: T9, SIX6 (Homo sapiens, UniProt O95475 114-200, T139Q)
# T9 sequence: T1 sequence with T26Q, I54L
# [20] = target: T10, SIX6 (Homo sapiens, UniProt O95475 114-200, T165A)
# T10 sequence: T1 sequence with T52A, I54L
# [21] = target: T11, SIX6 (Homo sapiens, UniProt O95475 114-200, L167V)
# T11 sequence: T1 sequence with I54V
# [22] = target: T12, SIX6 (Homo sapiens, UniProt O95475 114-200)
# T12 sequence: T1 sequence with I54L
# [23] = target: T13, SIX6 (Homo sapiens, UniProt O95475 114-200, T165I)
# T13 sequence: T1 sequence with T52I, I54L
# [24] = target: T14, VENTX (Homo sapiens, UniProt O95231 78-163, R121Q)
# T14 sequence: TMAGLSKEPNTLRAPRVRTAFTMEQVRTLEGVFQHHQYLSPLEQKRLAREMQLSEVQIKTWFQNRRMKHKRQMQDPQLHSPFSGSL
# [25] = target: T15, VENTX (Homo sapiens, UniProt O95231 78-163, Y115F)
# T15 sequence: T14 sequence with Y38F, Q44R
# [26] = target: T16, NKX2-4 (Homo sapiens, UniProt Q9H2Z4 175-261, P217L)
# T16 sequence: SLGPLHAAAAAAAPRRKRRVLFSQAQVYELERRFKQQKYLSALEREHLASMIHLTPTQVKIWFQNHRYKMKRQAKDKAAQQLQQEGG
# [27] = target: HOXC10 (Homo sapiens, UniProt Q9NYD6 254-340)
# [28] = target: T17, NKX2-4 (Homo sapiens, UniProt Q9H2Z4 175-261)
# T17 sequence: T16 sequence with L43P
# [29] = target: HOXA2 (Homo sapiens, UniProt O43364 129-215, R185T)
# [30] = target: HOXA2 (Homo sapiens, UniProt O43364 129-215, R185K)
# [31] = target: HOXC10 (Homo sapiens, UniProt Q9NYD6 254-340, K271E)
# [32] = target: T18, NKX2-4 (Homo sapiens, UniProt Q9H2Z4 175-261, R246Q)
# T18 sequence: T16 sequence with L43P, R72Q
# [33] = target: HOXA2 (Homo sapiens, UniProt O43364 129-215, Y150S)
# [34] = target: NKX3-2 (Homo sapiens, UniProt P78367 192-278, P234S)
# [35] = target: HOXA2 (Homo sapiens, UniProt O43364 129-215)
# [36] = target: NKX3-2 (Homo sapiens, UniProt P78367 192-278)
# Chain of NKX3-2 (Homo sapiens, UniProt P78367 192-278) (P78367 192-278): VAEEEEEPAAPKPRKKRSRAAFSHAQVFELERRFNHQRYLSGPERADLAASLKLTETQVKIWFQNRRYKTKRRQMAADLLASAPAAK
# Chain of CRX (Homo sapiens, UniProt O43186 26-111, E42D) (O43186 26-111 E42D): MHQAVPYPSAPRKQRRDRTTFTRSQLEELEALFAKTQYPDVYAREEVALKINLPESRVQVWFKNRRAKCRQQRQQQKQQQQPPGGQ
# Chain of CRX (Homo sapiens, UniProt O43186 26-111) (O43186 26-111): as the sequence (O43186 26-111 E42D) above, with D17E counted along it
# Chain of CRX (Homo sapiens, UniProt O43186 26-111, R41L) (O43186 26-111 R41L): as the sequence (O43186 26-111 E42D) above, with R16L, D17E counted along it
# Chain of HOXA4 (Homo sapiens, UniProt Q00056 201-287) (Q00056 201-287): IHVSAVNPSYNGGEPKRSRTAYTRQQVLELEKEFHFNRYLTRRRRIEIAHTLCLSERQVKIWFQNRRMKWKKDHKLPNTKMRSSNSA
# Chain of HOXA4 (Homo sapiens, UniProt Q00056 201-287, W262R) (Q00056 201-287 W262R): as the sequence (Q00056 201-287) above, with W62R counted along it
# Chain of HOXA2 (Homo sapiens, UniProt O43364 129-215) (O43364 129-215): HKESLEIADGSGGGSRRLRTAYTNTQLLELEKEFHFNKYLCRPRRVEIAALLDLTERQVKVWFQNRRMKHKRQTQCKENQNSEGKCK
# Chain of HOXA2 (Homo sapiens, UniProt O43364 129-215, R185K) (O43364 129-215 R185K): as the sequence (O43364 129-215) above, with R57K counted along it
# Chain of HOXC10 (Homo sapiens, UniProt Q9NYD6 254-340) (Q9NYD6 254-340): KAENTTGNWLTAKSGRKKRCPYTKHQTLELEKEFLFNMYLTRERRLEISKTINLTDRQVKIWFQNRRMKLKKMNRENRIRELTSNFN
# Chain of HOXA2 (Homo sapiens, UniProt O43364 129-215, R185T) (O43364 129-215 R185T): as the sequence (O43364 129-215) above, with R57T counted along it
# Chain of PRRX1 (Homo sapiens, UniProt P54821 80-166, F113S) (P54821 80-166 F113S): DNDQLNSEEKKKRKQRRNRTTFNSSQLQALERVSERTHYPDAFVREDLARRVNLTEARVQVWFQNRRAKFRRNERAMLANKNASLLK
# Chain of HOXA4 (Homo sapiens, UniProt Q00056 201-287, W262F) (Q00056 201-287 W262F): as the sequence (Q00056 201-287) above, with W62F counted along it
# Chain of NKX3-2 (Homo sapiens, UniProt P78367 192-278, P234S) (P78367 192-278 P234S): as the sequence (P78367 192-278) above, with P43S counted along it
# Chain of HOXA2 (Homo sapiens, UniProt O43364 129-215, Y150S) (O43364 129-215 Y150S): as the sequence (O43364 129-215) above, with Y22S counted along it
# Chain of HOXA4 (Homo sapiens, UniProt Q00056 201-287, R217L) (Q00056 201-287 R217L): as the sequence (Q00056 201-287) above, with R17L counted along it
# Chain of HOXC10 (Homo sapiens, UniProt Q9NYD6 254-340, K271E) (Q9NYD6 254-340 K271E): as the sequence (Q9NYD6 254-340) above, with K18E counted along it
# Chain of PRRX1 (Homo sapiens, UniProt P54821 80-166) (P54821 80-166): as the sequence (P54821 80-166 F113S) above, with S34F counted along it
sequence,measurement,setting,value
GGGGCTCA,binding signal,[1],"9.96 upbm affinity estimate (log intensity, higher = more binding, comparable within an allelic series)"
same,binding signal,[2],"9.76 upbm affinity estimate (log intensity, higher = more binding, comparable within an allelic series)"
same,binding signal,[3],"9.31 upbm affinity estimate (log intensity, higher = more binding, comparable within an allelic series)"
same,binding signal,[4],"9.78 upbm affinity estimate (log intensity, higher = more binding, comparable within an allelic series)"
same,binding signal,[5],"9.8 upbm affinity estimate (log intensity, higher = more binding, comparable within an allelic series)"
same,binding signal,[6],"9.76 upbm affinity estimate (log intensity, higher = more binding, comparable within an allelic series)"
same,binding signal,[7],"9.78 upbm affinity estimate (log intensity, higher = more binding, comparable within an allelic series)"
same,binding signal,[8],"9.52 upbm affinity estimate (log intensity, higher = more binding, comparable within an allelic series)"
GTGGATTA,binding signal,[1],"13.3 upbm affinity estimate (log intensity, higher = more binding, comparable within an allelic series)"
same,binding signal,[2],"10.2 upbm affinity estimate (log intensity, higher = more binding, comparable within an allelic series)"
same,binding signal,[5],"13.3 upbm affinity estimate (log intensity, higher = more binding, comparable within an allelic series)"
same,binding signal,[9],"13.2 upbm affinity estimate (log intensity, higher = more binding, comparable within an allelic series)"
same,binding signal,[6],"10.8 upbm affinity estimate (log intensity, higher = more binding, comparable within an allelic series)"
same,binding signal,[10],"13.1 upbm affinity estimate (log intensity, higher = more binding, comparable within an allelic series)"
CCGTCGCC,binding signal,[1],"8.18 upbm affinity estimate (log intensity, higher = more binding, comparable within an allelic series)"
same,binding signal,[11],"8.85 upbm affinity estimate (log intensity, higher = more binding, comparable within an allelic series)"
same,binding signal,[12],"8.91 upbm affinity estimate (log intensity, higher = more binding, comparable within an allelic series)"
same,binding signal,[13],"8.81 upbm affinity estimate (log intensity, higher = more binding, comparable within an allelic series)"
same,binding signal,[14],"9.06 upbm affinity estimate (log intensity, higher = more binding, comparable within an allelic series)"
same,binding signal,[15],"8.97 upbm affinity estimate (log intensity, higher = more binding, comparable within an allelic series)"
same,binding signal,[16],"8.82 upbm affinity estimate (log intensity, higher = more binding, comparable within an allelic series)"
same,binding signal,[17],"8.94 upbm affinity estimate (log intensity, higher = more binding, comparable within an allelic series)"
same,binding signal,[18],"8.89 upbm affinity estimate (log intensity, higher = more binding, comparable within an allelic series)"
same,binding signal,[19],"9.02 upbm affinity estimate (log intensity, higher = more binding, comparable within an allelic series)"
same,binding signal,[5],"8.26 upbm affinity estimate (log intensity, higher = more binding, comparable within an allelic series)"
same,binding signal,[20],"8.74 upbm affinity estimate (log intensity, higher = more binding, comparable within an allelic series)"
same,binding signal,[21],"8.83 upbm affinity estimate (log intensity, higher = more binding, comparable within an allelic series)"
same,binding signal,[22],"8.87 upbm affinity estimate (log intensity, higher = more binding, comparable within an allelic series)"
same,binding signal,[23],"8.79 upbm affinity estimate (log intensity, higher = more binding, comparable within an allelic series)"
same,binding signal,[10],"8.24 upbm affinity estimate (log intensity, higher = more binding, comparable within an allelic series)"
CAGATTAG,binding signal,[1],"13.1 upbm affinity estimate (log intensity, higher = more binding, comparable within an allelic series)"
same,binding signal,[24],"10.6 upbm affinity estimate (log intensity, higher = more binding, comparable within an allelic series)"
same,binding signal,[25],"10.7 upbm affinity estimate (log intensity, higher = more binding, comparable within an allelic series)"
same,binding signal,[5],"13.1 upbm affinity estimate (log intensity, higher = more binding, comparable within an allelic series)"
same,binding signal,[9],"12.3 upbm affinity estimate (log intensity, higher = more binding, comparable within an allelic series)"
same,binding signal,[10],"12.6 upbm affinity estimate (log intensity, higher = more binding, comparable within an allelic series)"
CGGATGAG,binding signal,[1],"9.93 upbm affinity estimate (log intensity, higher = more binding, comparable within an allelic series)"
GCCCGGGC,binding signal,[1],"8.05 upbm affinity estimate (log intensity, higher = more binding, comparable within an allelic series)"
same,binding signal,[26],"8.34 upbm affinity estimate (log intensity, higher = more binding, comparable within an allelic series)"
same,binding signal,[27],"9.84 upbm affinity estimate (log intensity, higher = more binding, comparable within an allelic series)"
same,binding signal,[28],"8.35 upbm affinity estimate (log intensity, higher = more binding, comparable within an allelic series)"
same,binding signal,[29],"6.98 upbm affinity estimate (log intensity, higher = more binding, comparable within an allelic series)"
same,binding signal,[5],"8.04 upbm affinity estimate (log intensity, higher = more binding, comparable within an allelic series)"
same,binding signal,[9],"8.05 upbm affinity estimate (log intensity, higher = more binding, comparable within an allelic series)"
same,binding signal,[30],"9.77 upbm affinity estimate (log intensity, higher = more binding, comparable within an allelic series)"
same,binding signal,[31],"10.1 upbm affinity estimate (log intensity, higher = more binding, comparable within an allelic series)"
same,binding signal,[32],"8.33 upbm affinity estimate (log intensity, higher = more binding, comparable within an allelic series)"
same,binding signal,[33],"10.4 upbm affinity estimate (log intensity, higher = more binding, comparable within an allelic series)"
same,binding signal,[34],"9.95 upbm affinity estimate (log intensity, higher = more binding, comparable within an allelic series)"
same,binding signal,[10],"8.04 upbm affinity estimate (log intensity, higher = more binding, comparable within an allelic series)"
same,binding signal,[35],"7.45 upbm affinity estimate (log intensity, higher = more binding, comparable within an allelic series)"
same,binding signal,[36],"9.83 upbm affinity estimate (log intensity, higher = more binding, comparable within an allelic series)"
